Data on 24 compounds can be found in PubChem BioAssay (NCATS).

Assay [1] deals with Metallo-beta-lactamase type 2 (Klebsiella pneumoniae) (UniProt C7C422). Nature of the assay: qHTS to identify inhibitors of the New Delhi Metallo-beta-lactamase (NDM): assay validation screen against the NCATS LOPAC Collection (AID 1794843).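 Further: nitrocefin turnover by NDM-1 measured as 485 nm absorbance at plateau; series mostly up to about 38 µM.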 The procedure, abridged: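 NDM-1 at 2 nM final in 50 mM HEPES pH 7.0 with 1 uM ZnSO4 and 0.01% Tween20 was preincubated with library compounds in DMSO. Nitrocefin (50 uM stock) was then added, and absorbance at 485 nm was read at the kinetic plateau.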
(In general: Quantitative high-throughput screening tests each substance at several concentrations.)

Assay [2] addresses Glutathione peroxidase 1 (Homo sapiens) (UniProt P07203). As to the kind of experiment: Primary qHTS Assay for Inhibitors of Recombinant Selenoprotein Glutathione Peroxidase 1 (GPX1) (AID 1845191). Further: nearly all actives have a fitted effect of over 65% in size. The method, boiled down: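 10 nM GPX1 + cpd, 30 min RT; start w/ 1 mM GSH, 0.5 mM cumene hydroperoxide, 0.5 mM NADPH, 100 nM GR, 0.01% BSA; buffer 50 mM Tris-HCl pH 7.5, 2 mM EDTA, 150 mM NaCl; Fl 340/450, 0 & 15 min.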

The target in assay [3] is Phospholipid hydroperoxide glutathione peroxidase GPX4 (Homo sapiens) (UniProt P36969). Nature of the assay: Primary qHTS Assay for Inhibitors of Recombinant Selenoprotein Glutathione Peroxidase 4 (GPX4) (AID 1845192). Further: nearly all actives have a fitted effect of over 65% in size. Further: potency means the concentration at half of the fitted maximal effect. The procedure, abridged: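 NADPH consumption, followed by fluorescence at 340/450 nm between 0 and 15 min, reports GPX4 activity via coupled glutathione reductase (100 nM). Enzyme 200 nM was pre-exposed to compound 30 min; 0.5 mM cumene hydroperoxide and 1 mM GSH served as substrates.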

Assay [4] is described as follows: Quantitative High-Throughput drug screen in 47 multiple myeloma cell lines against the NCATS MIPE library collection: EJM_DSMZ cell viability assay (AID 1918926; further: nearly all actives have a fitted effect of over 30% in size; further: potency means the concentration at half of the fitted maximal effect). The method, boiled down: (§1)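 CellTiter-Glo luminescence (ATP) after 48 h compound exposure, 37C/5% CO2; 500 cells/well; MIPE 4.0 approved/investigational drugs pinned in; DMSO = 100%, media only = 0% viability.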

A short description of assay [5]: Quantitative High-Throughput drug screen in 47 multiple myeloma cell lines against the NCATS MIPE library collection: AMO1_DSMZ cell viability assay (AID 1918927; further: nearly all actives have a fitted effect of over 30% in size; further: potency means the concentration at half of the fitted maximal effect). The method, boiled down:
as §1

Assay [6] in a line: Quantitative High-Throughput drug screen in 47 multiple myeloma cell lines against the NCATS MIPE library collection: ARP1_JJKsccF8 cell viability assay (AID 1918928; further: nearly all actives have a fitted effect of over 40% in size; further: potency means the concentration at half of the fitted maximal effect). The procedure, abridged: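 Myeloma cells, 500 per well, were exposed to MIPE 4.0 drugs by pin transfer for 48 h at 37 °C, 5% CO2. Viability was read as ATP luminescence with CellTiter-Glo, normalised to DMSO-only (100%) and medium-only (0%) wells.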

Assay [7] in a line: Quantitative High-Throughput drug screen in 47 multiple myeloma cell lines against the NCATS MIPE library collection: ARD_JJKsccE7 cell viability assay (AID 1918929; further: potency means the concentration at half of the fitted maximal effect). The method, boiled down:
as §1

A short description of assay [8]: Quantitative High-Throughput drug screen in 47 multiple myeloma cell lines against the NCATS MIPE library collection: FR4_PLB cell viability assay (AID 1918924; further: nearly all actives have a fitted effect of over 35% in size; further: potency means the concentration at half of the fitted maximal effect). The method, boiled down: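 Primary qHTS used for cherry-picking: cells at 500/well, library compounds for 48 h (37C, 5% CO2), luminescent ATP assay.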
The nature of assay [9]: Quantitative High-Throughput drug screen in 47 multiple myeloma cell lines against the NCATS MIPE library collection: Delta47_JCRB cell viability assay (AID 1918925; further: nearly all actives have a fitted effect of over 45% in size; further: potency means the concentration at half of the fitted maximal effect). The procedure, abridged:
as §1

Assay [10] addresses Luciferin 4-monooxygenase (Photinus pyralis) (UniProt P08659). Nature of the assay: Primary firefly luciferase (FLuc) qHTS assay for identification of artifact compounds. (AID 1845220). Further: series mostly up to about 54 µM; nearly all actives have a fitted effect of over 60% in size. The note with it: outcome: dose series up to 54.1 µM. The method, boiled down:
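FLuc 10 nM; luciferin 10 uM; ATP 10 uM; Tris-acetate pH 7.6, Mg-acetate 10 mM; 15 min RT preincubation; 5 min reaction; luminescence.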

The test system of assay [11] is Nanoluciferase (engineered Oplophorus gracilirostris luciferase). As to the kind of experiment: Primary Nanoluciferase (NLuc) qHTS assay for identification of artifact compounds. (AID 1845222).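 Further: NLuc secreted into diluted conditioned medium of S16 cells; series mostly up to about 54 µM.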 The procedure, abridged: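 NLuc from S16 cell medium (1:55) plus test compounds, 15 min, room temperature. Luminescence after Nano-Glo (1:100) addition, 5 min.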
Assay [12] can be described thus: Primary redox qHTS assay for identification of artifact compounds. (AID 1845223). The method, boiled down:
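Amplex Red (25 uM) and HRP (250 mU/mL) in HBSS, with compounds for 15 min, then 250 uM DTT for 30 min, room temperature, dark. Fluorescence 525/598 nm read; normalized to DMSO and 10 uM DA3003; Hill fit.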

Structures are written as SMILES. Records with an inconclusive call do not appear. Some compounds were tested as several samples or in several runs, with calls that do not always agree. Calls of active or inactive are those of the source. The call rests on the fitted dose curve; in most records, active means well fitted curve in the direction sought with a large enough effect; inconclusive means small, poorly fitted or top-dose-only effect, or another doubt; inactive means no such curve, though single readings can be large; an effect the other way counts as inactive or inconclusive.

Phospholipid hydroperoxide glutathione peroxidase GPX4 (Homo sapiens), sequence (P36969 whole entry, looked up): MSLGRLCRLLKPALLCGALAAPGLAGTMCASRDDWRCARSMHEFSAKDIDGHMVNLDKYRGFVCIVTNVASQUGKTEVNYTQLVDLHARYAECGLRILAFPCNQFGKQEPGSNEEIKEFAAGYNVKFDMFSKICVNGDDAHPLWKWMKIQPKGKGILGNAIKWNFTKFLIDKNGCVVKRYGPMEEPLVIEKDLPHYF
Metallo-beta-lactamase type 2 (Klebsiella pneumoniae), sequence (C7C422 whole entry, looked up): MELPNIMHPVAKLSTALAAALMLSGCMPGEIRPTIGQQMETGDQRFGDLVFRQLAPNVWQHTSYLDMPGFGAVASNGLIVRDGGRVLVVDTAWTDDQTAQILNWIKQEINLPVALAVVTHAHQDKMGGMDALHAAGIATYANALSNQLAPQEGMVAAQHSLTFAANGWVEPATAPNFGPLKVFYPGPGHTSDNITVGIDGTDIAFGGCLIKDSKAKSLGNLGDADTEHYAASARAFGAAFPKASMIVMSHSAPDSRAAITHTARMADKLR
Glutathione peroxidase 1 (Homo sapiens), sequence (P07203 whole entry, looked up): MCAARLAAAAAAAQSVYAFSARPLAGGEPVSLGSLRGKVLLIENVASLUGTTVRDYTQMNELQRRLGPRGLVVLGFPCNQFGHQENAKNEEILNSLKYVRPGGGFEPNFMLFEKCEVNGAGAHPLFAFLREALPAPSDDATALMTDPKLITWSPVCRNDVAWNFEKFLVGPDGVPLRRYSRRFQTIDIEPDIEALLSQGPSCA

For the compound `O=C(Nc1ccc([N+](=O)[O-])cc1Cl)c1cc(Cl)ccc1O`, the compound was classed as inactive in assay [1]. Also, the Potency entry in assay [2] and in assay [3] was “inactive” throughout. Also, the Potency in assay [4] was 1.87 µM (active); in assay [5] it was 0.526 µM (active); in assay [6], 1.66 µM (active); in assay [7] it was 0.526 µM (active).

With `NC(=O)OCC(COC(N)=O)c1ccccc1`, in assay [1], the result was inactive. The Potency entry in assay [2], in assay [3], in assay [8], in [9], in assay [4] and in assay [5] was “inactive” each time. Besides, the Potency entry in [6] and in assay [7] was “inactive” each time.

`CC[N+](CC)(CC)CCOc1cccc(OCC[N+](CC)(CC)CC)c1OCC[N+](CC)(CC)CC`: the result in assay [1] was inactive. Also, the Potency entry in [2], in assay [3], in [9], in assay [4], in assay [5] and in assay [7] was “inactive” throughout.

Consider `O=C1Cc2cc(CCN3CCN(c4nsc5ccccc45)CC3)c(Cl)cc2N1`, for which the result in [1], in [10], in assay [11] and in [12] was inactive. Besides, the Potency result in assay [2] was “inactive”. For the same compound, the Potency in assay [3] is 15.8 µM (active) and inactive; in assay [9] it was 23.5 µM (active).

Regarding `CCOC(=O)Nc1ccc(NCc2ccc(F)cc2)nc1N`, the compound was classed as inactive in [1]. The Potency result in assay [2], in assay [3], in assay [9], in assay [4] and in assay [6] was “inactive” each time. The Potency in assay [5] and in assay [7] was 18.7 µM (active) throughout.

On to `CN1CCN(C2=Nc3cc(Cl)ccc3Nc3ccccc32)CC1`, for which, in [1], the compound was classed as inactive. The Potency entry in [2], in assay [3], in assay [4] and in assay [6] was “inactive” in each case. Besides, the Potency in assay [9] is 20.9 µM (active).

Consider `CCN1CCCC1CNC(=O)c1cc(S(=O)(=O)CC)c(N)cc1OC` (configuration not stated), for which the result in assay [1] was inactive. In addition, the Potency entry in assay [2], in [3], in assay [9], in [4] and in assay [6] was “inactive” each time. Besides, the Potency in assay [5] was 0.0743 µM (active).

As for `CCC1(C)CC(=O)NC1=O` (configuration not stated), the compound was called inactive in assay [1]. The Potency result in assay [2], in [3], in [9], in [4], in assay [5] and in assay [6] was “inactive” in each case. Moreover, in [7], the Potency is 0.0037 µM (active).

As to `NCCc1cnc[nH]1`, the outcome in assay [1] was inactive. Besides, the Potency result in assay [2], in [3], in assay [8], in assay [5], in assay [6] and in [7] was “inactive” throughout. Moreover, the Potency in assay [4] is 14.8 µM (active).

As for `NC(CO)C(=O)NNCc1ccc(O)c(O)c1O` (configuration not stated), in assay [1], the result was inactive. Besides, the Potency result in assay [2], in [3], in assay [9], in assay [5] and in assay [7] was “inactive” in each case. In addition, the Potency in assay [6] is 23.5 µM (active).

On to `CN1C2CCC1CC(OC(=O)C(CO)c1ccccc1)C2` (configuration not stated), for which the result in assay [1] was inactive. For the same compound, the Potency entry in assay [2], in [3], in assay [8], in assay [9], in [4] and in assay [5] was “inactive” throughout. Besides, the Potency entry in assay [6] and in assay [7] was “inactive” throughout.

As for `CC#C[C@]1(O)CC[C@H]2[C@@H]3CCC4=CC(=O)CCC4=C3[C@@H](c3ccc(N(C)C)cc3)C[C@@]21C`, the result in [1] was inactive. The Potency entry in assay [2] and in [3] was “inactive” in each case. Besides, the Potency in assay [8] is 1.66 µM (active); in assay [9] it was 0.59 µM (active); in assay [4] it was 1.32 µM (active); in assay [5], 0.743 µM (active); in assay [6], 1.05 µM (active); in [7] it was 2.64 µM (active).

With `CC(C)C(=O)Nc1ccc([N+](=O)[O-])c(C(F)(F)F)c1`, the compound was classed as inactive in assay [1]. The Potency result in assay [2], in [3] and in [6] was “inactive” in each case. The Potency is 3.32 µM (active) in assay [9], 1.48 µM (active) in [4], 4.69 µM (active) in assay [5] and 18.7 µM (active) in [7].

In the case of `CN1CCC(=C2c3ccccc3CC(=O)c3sccc32)CC1`, the call in assay [1] was inactive. Moreover, the Potency result in assay [2], in [3], in [6] and in assay [7] was “inactive” each time. Moreover, the Potency in assay [4] is 20.9 µM (active); in assay [5], 16.6 µM (active).

Turning to `O=C(c1ccc(OCCN2CCCCC2)cc1)c1c(-c2ccc(O)cc2)sc2cc(O)ccc12`, in assay [1], the call was inactive. Besides, the Potency result in [2] and in [3] was “inactive” in each case. The Potency in assay [8] was 26.4 µM (active); in [5], 20.9 µM (active); in assay [7], 26.4 µM (active).

Regarding `Cn1cnc2c1c(=O)[nH]c(=O)n2C`, the compound was called inactive in assay [1]. Besides, the Potency entry in assay [2] and in assay [3] was “inactive” throughout. Further, the Potency in [8] was 26.4 µM (active); in assay [9], 14.8 µM (active); in assay [4] it was 20.9 µM (active); in assay [5], 9.35 µM (active); in assay [6], 14.8 µM (active); in [7], 7.43 µM (active).

On to `CC(CCc1ccc(O)cc1)NCCc1ccc(O)c(O)c1` (configuration not stated), for which, in assay [1], the result was inactive. In addition, the Potency entry in assay [2] and in assay [3] was “inactive” in each case. In addition, the Potency in [4] was 20.9 µM (active); in [5], 18.7 µM (active); in assay [6], 20.9 µM (active); in assay [7] it was 16.6 µM (active).

For the compound `NCCS(=O)(=O)O`, the call in assay [1] was inactive. The Potency result in assay [2], in [3], in [4], in assay [5], in [6] and in assay [7] was “inactive” each time.

As for `N[C@@H](Cc1c[nH]c2ccc(O)cc12)C(=O)O`, the compound was called inactive in [1]. The Potency entry in assay [2], in assay [3], in assay [9] and in assay [4] was “inactive” in each case.

Turning to `COc1cc2c(c(OC)c1OC)-c1ccc(OC)c(=O)cc1[C@@H](NC(C)=O)CC2`, the result in [1] was inactive. In addition, the Potency entry in assay [2], in assay [3], in [8], in assay [4], in assay [5] and in assay [7] was “inactive” each time.

Take `CCCCc1oc2ccccc2c1C(=O)c1cc(I)c(OCCN(CC)CC)c(I)c1`: in [1], the compound was called inactive. Also, the Potency result in assay [2] and in [3] was “inactive” in each case. Besides, the Potency in assay [9] is 13.2 µM (active); in assay [5], 8.33 µM (active); in assay [7], 18.7 µM (active).

For the compound `CN1CCN(CCCN2c3ccccc3Sc3ccc(Cl)cc32)CC1`, the compound was classed as inactive in assay [1]. Further, the Potency entry in assay [2] and in assay [3] was “inactive” each time. Moreover, the Potency is 23.5 µM (active) in [8]; 23.5 µM (active) in assay [4]; 16.6 µM (active) in assay [5]; 20.9 µM (active) in [6]; 16.6 µM (active) in assay [7].

`CN1CCC(=C2c3ccccc3C=Cc3ccccc32)CC1`: in assay [1], the outcome was inactive. The Potency entry in assay [2], in assay [3] and in [7] was “inactive” each time.

Regarding `CC1COc2c(N3CCN(C)CC3)c(F)cc3c(=O)c(C(=O)O)cn1c23` (configuration not stated), in assay [1], the compound was called inactive. Moreover, the Potency result in [2], in [3], in [4], in assay [6] and in assay [7] was “inactive” in each case.
